RORgamma inh = blocks mouse ROR gamma transcriptional activity | P51450 | Drosophila S2 Gal4-RORgamma UAS-luciferase reporter, 20 h | Potency, µM (doses to about 53.6 µM), inactives show at the highest dose activity change, negative = inhibition, hits mostly inhibitors | hit rate 5.4% among 310,000 | AID 2551; note: nearly all actives have a fitted effect of over 60% in size
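Luminescence from a UAS-regulated Photinus luciferase reporter in stably transfected Drosophila Schneider cells is measured; decreased signal marks ROR gamma inhibition. Fusion expression is induced by 700 uM copper sulfate for 20 hr.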
TDP1 cell noCPT = qHTS for Inhibitors of human tyrosyl-DNA phosphodiesterase 1 (TDP1): qHTS in cells in absence of CPT; Potency, µM (series often up to 46.2 µM), without a hit: top-dose activity change, negative = growth inhibition, most hits filed as inhibitors; DT40 Tdp1-/- hTDP1 cells, no CPT, ATP luminescence, 48 h; hit rate 15% among 420,000; note: nearly all actives have a fitted effect of over 55% in size
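Stably hTDP1-transfected Tdp1-null chicken DT40 cells were treated with library compounds minus camptothecin and grown for at least 48 hr at 37 °C, after which cellular ATP was quantified by luminescence.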
TDP1 inh = TDP1 (human) enzyme inhibition. hit rate 0.28% among 350,000. recombinant TDP1, AlphaScreen DNA substrate cleavage. Potency, µM (doses to about 130 µM), without a hit: top-dose activity change, negative = inhibition, hits mostly inhibitors. AID 485290; note: nearly all actives have a fitted effect of over 40% in size
Target sequence (Q9NUW8 whole entry, looked up): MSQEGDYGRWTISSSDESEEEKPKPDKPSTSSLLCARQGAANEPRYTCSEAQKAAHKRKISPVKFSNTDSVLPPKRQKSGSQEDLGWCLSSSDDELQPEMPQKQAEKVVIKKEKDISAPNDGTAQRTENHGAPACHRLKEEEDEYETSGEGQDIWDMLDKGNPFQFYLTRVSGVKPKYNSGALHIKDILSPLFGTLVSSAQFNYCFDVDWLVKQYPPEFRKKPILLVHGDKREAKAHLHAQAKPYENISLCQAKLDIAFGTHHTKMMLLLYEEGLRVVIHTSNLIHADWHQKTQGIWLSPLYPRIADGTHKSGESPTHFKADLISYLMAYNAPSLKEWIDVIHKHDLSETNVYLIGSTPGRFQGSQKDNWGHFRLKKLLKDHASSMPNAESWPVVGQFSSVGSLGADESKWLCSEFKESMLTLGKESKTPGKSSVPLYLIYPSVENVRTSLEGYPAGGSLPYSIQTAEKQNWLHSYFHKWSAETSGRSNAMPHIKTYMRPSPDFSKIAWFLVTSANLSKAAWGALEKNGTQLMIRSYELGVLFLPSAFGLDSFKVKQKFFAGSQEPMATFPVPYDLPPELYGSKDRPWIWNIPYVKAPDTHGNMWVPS
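Compounds were preincubated with Tdp1 (1 nM final) for 15 min at room temperature before substrate (15 nM final) started a 5 min reaction; beads (10 ug/ml final) were then added for 10 min before AlphaScreen detection.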
TDP1 cell CPT = growth inhibition of DT40 Tdp1-/-;hTDP1 cells with camptothecin (screen for TDP1 inhibitors). hit rate 12% among 420,000. chicken DT40 Tdp1-/-;hTDP1 cells + 20 nM CPT, ATP luminescence, 48 h. Potency, µM (top dose mostly 46.2 µM), inactives show at the top dose activity change, negative = growth inhibition, most hits filed as inhibitors; note: nearly all actives have a fitted effect of over 55% in size
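Cell growth measured by CellTiter-Glo luminescence after a minimum 48 h, 37 C compound exposure with 20 nM CPT in Tdp1-knockout DT40 cells stably expressing hTDP1, seeded 400/well; qHTS titration format.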
Gal4-VP16 FLuc = Gal4-VP16 reporter inhibition counter-screen. Drosophila S2 Gal4-VP16 UAS-luciferase, luminescence, 20 h. Potency, µM (series often up to 53.6 µM), inactives show at the highest dose activity, negative = inhibition, most hits filed as inhibitors. hit rate 3.5% among 310,000;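 note: Gal4-VP16 expression switched on by copper sulfate through the metallothionein promoter; nearly all actives have a fitted effect of over 50% in size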
* marks the source's active call; other numbers are inactive results; ? = inconclusive; . = no result shown; [ ] = another dose, or the depositor's remark. An excerpt weighted towards active compounds, which were near 19% of everything screened. Calls come from the whole dose curve; as a rule, active = well fitted curve in the direction sought with a large enough effect; inconclusive = small, poorly fitted or top-dose-only effect, or another doubt; inactive = no such curve, though single readings can be large; an effect the other way counts as inactive or inconclusive. % is set by controls: 0 for no effect and ±100 for the full control effect; potency is the fitted concentration of half-maximal effect.

SMILES | RORgamma inh | TDP1 cell noCPT | TDP1 inh | TDP1 cell CPT | Gal4-VP16 FLuc
S=c1nn[nH]n1C12CC3CC(CC(C3)C1)C2 | 2.5µM* | -11% | 0% | -16% | 7.1µM*
CCOC(=O)c1ccc(NC(=O)N2CCCCC2)cc1 | ? | -7% | 4% | -1% | 1%
C=CCn1c(-c2ccc(OC)cc2)csc1=Nc1c(C)n(C)n(-c2ccccc2)c1=O | 30% | 21µM* | 4% | 21µM* | 1%
CCOc1cc(C(=O)NCc2ccccc2)ccc1OCC(=O)N1CCOCC1 | -10% | 4% | 7% | 9% | 2%
C=C(C(=O)c1ccccc1)C(C(=C)C(=O)c1ccccc1)c1ccc(OC)cc1 | 26% | 5.2µM* | -3% | 10µM* | -8%
CC(=O)N[C@H]1C[C@@H]1c1ccccc1 | -15% | -1% | 0% | 5% | 2%
O=C(Nc1ccccc1)Nc1ccccc1C(=O)NCc1ccccc1 | ? | ? | 4% | -28% | 22%
C/C(=N\NC(=O)c1nnn(-c2nonc2N)c1CN1CCCCC1)c1ccccc1O | 6.3µM* | 13µM* | 7% | 10µM* | ?
COCCOc1cnn(-c2cc(Oc3ccc(C)cc3)ncn2)c(=O)c1Cl | 38% | -25% | 2% | 1% | 2%
O=C(N/N=C/c1cccnc1)c1cc(-c2ccccc2Cl)nc2ccccc12 | 0% | 4.6µM* | 7%[56.1 µM] | ? | 2%
CC(=O)N=c1sc2ccccc2n1C | -6% | -7% | 4% | -11% | 15%
Cc1ccc(NC(=O)c2cccc3c2C(=O)N(C2CCCCC2)C3)c(Cl)c1 | -2% | -29% | 3% | 18µM* | -1%
O=C(Cn1c(C(=O)NCCCN2CCOCC2)cc2sccc21)c1ccccc1 | 14% | -12% | -3% | -31% | 2%
CCCCN(C)CCNC(=O)c1ccc2c(c1)NC(=O)CN2 | . | ? | 5% | ? | .
O=C(Nc1ccc(Oc2ccc(NC(=O)Nc3ccccc3Cl)cc2)cc1)Nc1ccccc1Cl | 2.5µM* | 21µM* | 9% | 18µM* | ?
CCOC(=O)c1c(NC(=O)COC(=O)Cn2cnc3c2c(=O)n(C)c(=O)n3C)sc(C)c1CC | . | -22% | . | 6.5µM* | .
CN(C)c1ccc(-c2nc(-c3cccs3)c(-c3cccs3)[nH]2)cc1 | . | 9.2µM* | 12% | 10µM* | .
Cn1nc(C(=O)N2CCCc3ccccc32)c2ccccc2c1=O | -9% | -6% | 7% | -13% | 3%
COC(=O)CNC(=O)CN(c1ccc(OC)cc1OC)S(=O)(=O)c1ccccc1 | . | -11% | 1% | -2% | .
O=C(NCc1ccccc1Cl)c1csc([C@H]2C[C@H](O)[C@@H](CO)O2)n1 | . | -2% | . | 5% | .
CN(CC(=O)Nc1ccc(S(=O)(=O)N2CCCC2)cc1)CC(=O)Nc1ccc(F)c(F)c1F | 13% | ? | 5% | 0% | -10%
COc1ccc(CNC(=O)c2cc3cc4ccc(C)cc4nc3o2)cc1 | . | 23µM* | -2% | ? | .
CCOC(=O)c1ccc(-c2ccc(/C=C(\C#N)C(=O)Nc3cccc(C)c3)o2)cc1 | . | . | 2% | . | .
COC(=O)c1cc(S(=O)(=O)Nc2nn(C)c3cccc(F)c23)oc1C | -11% | -3% | 10% | -1% | -2%
Cc1ccc(NCC(=O)N=Nc2c(O)[nH]c3ccc([N+](=O)[O-])cc23)cc1 | 24% | 23µM* | 5% | ? | -17%
SMILES | RORgamma inh | TDP1 cell noCPT | TDP1 inh | TDP1 cell CPT | Gal4-VP16 FLuc
CC(=O)NC(c1ccc(C(C)C)cc1)c1ccc2cccnc2c1O (configuration not stated) | 3.5µM* | 1.3µM* | . | 2.6µM* | 2.8µM*
Cc1cscc1-c1ccc(C(=O)Nc2c(C)cccc2C)o1 | . | 4.6µM* | . | 3.7µM* | .
COc1ccccc1Nc1nc(-c2sc(NC(=O)c3ccc([N+](=O)[O-])cc3)nc2C)cs1 | 4µM* | . | 11% | . | -30%
Cc1cc(-c2cc(C(=O)NCc3ccccc3)on2)nc(S(C)(=O)=O)n1 | 5µM* | 5.8µM* | 2% | 7.3µM* | ?
O=C(O)c1ccc(NC(=O)c2cn(-c3ccccc3)nc2-c2cccc(Cl)c2)cc1 | ? | 3.7µM* | . | ? | -23%
Cc1c(NC(=O)c2ccc(-c3ccccc3)cc2)cccc1C(=O)O | 10µM* | 11% | 1% | 0% | ?
CN1CCN(CC(O)COc2ccc(Cl)cc2)CC1 (configuration not stated) | 0% | -5% | 2% | 2% | -1%
Cc1nn(C)c(C)c1CN(Cc1nc(CCC(C)C)no1)C(C)C | 7.1µM* | 0.58µM* | -8% | 2.3µM* | 4µM*
COc1ccc(NC(=O)c2ccco2)cc1NC(=O)COc1ccccc1[N+](=O)[O-] | ? | -16% | . | -13% | -3%
CN(C)CCNC(=O)C(=O)Nc1ccc2c(c1)N(S(=O)(=O)c1cccs1)CCC2 | . | 7.3µM* | . | 16µM* | .
Cc1ccnc(NC(=O)CCC(=O)N(CC(=O)NCc2ccc(F)cc2)c2ccc(F)cc2)c1 | -8% | ? | . | -25% | -1%
CCOC(=O)CCC(=O)Nc1ccc(S(=O)(=O)N2CCC(C)CC2)cc1 | ? | -12% | 3% | 4% | 5%
O=C(COC(=O)C1CCN(c2ccc(C(F)(F)F)cn2)CC1)NCCc1ccccc1 | . | 18% | -8% | 2% | .
CCOc1ccccc1N1CC(O)=C(c2nc3ccccc3s2)C1=N | -18%[0.365 µM] | 4.1µM* | 10% | 3.3µM* | .
Cn1c(CNc2nc3ccccc3n2CCN2CCCCC2)nc2ccccc21 | 16µM* | ? | 5% | -24% | 3%
O=C(NCCO)c1cc2c([nH]c3ccccc32)c(-c2ccc(F)cc2)n1 | -12% | 16µM* | . | ? | -10%
Cc1noc(C)c1COC(=O)c1cc(F)c(F)cc1Cl | -6% | -3% | 2% | -3% | 1%
Cc1ccc(C(C)C)c(OCC(=O)Nn2c(=O)[nH]c3ccccc3c2=O)c1 | 33% | ? | 0% | -22% | 2%
COc1cccc(CNC(=O)c2nn(C)c3c2CSc2ccccc2-3)c1 | . | ? | -3% | -4% | .
COC(=O)c1ccc(NC(=S)Nc2ccccn2)cc1 | 1µM* | ? | -11% | ? | 1µM*
CC(C)c1ccc(NC(=S)N2CCN(Cc3ccccc3)CC2)cc1 | 7.9µM* | 26µM* | 0% | ? | ?
Oc1ccc(CNCC2COc3ccccc3O2)cc1 (configuration not stated) | -10% | ? | -2% | -7% | -4%
COc1ccccc1NS(=O)(=O)c1cccc(C(=O)NC2CCN(Cc3ccccc3)CC2)c1 | . | 23µM* | 0% | ? | .

Screening results (PubChem)
